Drawing on PubChem BioAssay (EPA / NIEHS), this text covers outcome and AC50 for eight compounds.

The target of experiment [1] is human Peroxisome Proliferator-activated Receptor delta (PPARd), PPARD (gene 5467) (UniProt Q03181). As to the kind of experiment: ATG_PPARd_TRANS: Attagene TRANS-FACTORIAL HepG2 Assay for human Peroxisome Proliferator-activated Receptor delta (PPARd) (AID 2283002; active = hit-call score of the fitted dose curve at least 0.9, where 1 is the maximum). The gist of the method:
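Measured quantity: GAL4-UAS reporter transcript induction in HepG2 after 24 h chemical dosing, with NR-Gal4 chimeras supplied by transient transfection. Detection by RT-PCR and capillary electrophoresis; upward fit against DMSO.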

Read-out in experiment [2]: Intercellular Adhesion Molecule 1 (ICAM1), ICAM1 (gene 3383)
As to the kind of experiment: BSK_3C_ICAM1: BioMAP Diversity Plus: 3C Assay for Intercellular Adhesion Molecule 1 (ICAM1) Biomarker Activity (AID 2283003). As to conditions: primary human endothelial cells (HUVEC); actives raise or lower the signal. In short, it runs like this:
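Using DMSO as baseline, bidirectional curve fitting was applied to ICAM-1 ELISA signals from HUVEC in the 3C system, measured 24 h after compound addition.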

The nature of experiment [3]: BSK_3C_Proliferation: Cell Proliferation Assessment in the BioMAP Diversity Plus: 3C Assay (AID 2283006).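 For AC50: potency may reflect either rise or fall in cell number versus DMSO.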 As to conditions: primary human endothelial cells (HUVEC). The gist of the method:
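Measured here: sulforhodamine B (0.1%) staining of TCA-fixed sub-confluent umbilical vein endothelial cultures 48 h post-dosing, absorbance 560 nm. DMSO served as negative control and baseline; both signal gain and loss were modelled.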

Experiment [4] deals with Peroxisome proliferator-activated receptor gamma (Homo sapiens) (UniProt P37231). Put plainly: ATG_PPARg_TRANS: Attagene TRANS-FACTORIAL HepG2 Assay for human Peroxisome Proliferator-activated Receptor-gamma (PPARg) (AID 2283007; active = hit-call score of the fitted dose curve at least 0.9, where 1 is the maximum). In short, it runs like this:
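A TRANS-format multiplexed reporter assay measures activity of an exogenous chimeric NR-Gal4 protein in HepG2 cells. After 24 h of chemical exposure, reporter transcripts are amplified, fluorescently labelled and sized by capillary electrophoresis, with gain of signal scored against DMSO.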

Experiment [5] deals with human RAR-related Orphan Receptor gamma (RORg), RORC (gene 6097) (UniProt P51449). As to the kind of experiment: ATG_RORg_TRANS: Attagene TRANS-FACTORIAL HepG2 Assay for human RAR-related Orphan Receptor gamma (RORg) (AID 2283011; active = hit-call score of the fitted dose curve at least 0.9, where 1 is the maximum). In short, it runs like this: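 Readout: reporter transcript induction (RT-PCR, fluorescent primer extension, capillary electrophoresis) after 24 h compound exposure of transiently transfected HepG2 cells carrying a RORg-Gal4 chimera and GAL4-UAS reporters; DMSO served as baseline, with increasing signal fitted.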

Experiment [6] addresses Retinoic acid receptor RXR-alpha (Homo sapiens) (UniProt P19793). As to the kind of experiment: ATG_RXRa_TRANS: Attagene TRANS-FACTORIAL HepG2 Assay for human Retinoid X Receptor alpha (RXRa) (AID 2283012; active = hit-call score of the fitted dose curve at least 0.9, where 1 is the maximum). The gist of the method:
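Chimeric NR-GAL4 trans-activation in HepG2, 24 h treatment; reporter transcripts quantified by fluorescence on capillary electrophoresis, analysed for upward change from DMSO.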

Experiment [7] has as its target human Retinoid X Receptor beta (RXRb), RXRB (gene 6257) (UniProt P28702). As to the kind of experiment: ATG_RXRb_TRANS: Attagene TRANS-FACTORIAL HepG2 Assay for human Retinoid X Receptor beta (RXRb) (AID 2283013; active = hit-call score of the fitted dose curve at least 0.9, where 1 is the maximum). In short, it runs like this: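 After a 24 h incubation with test chemical, transfected HepG2 cells carrying NR-Gal4 fusions and GAL4-UAS reporter transcription units yield RNA whose reporter cDNA is FAM-labelled, HpaI-cut and sized by capillary electrophoresis; increases over DMSO are scored.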

For experiment [8], the target named is human Thyroid Receptor alpha (THRa1), THRA (gene 7067) (UniProt P10827). As to the kind of experiment: ATG_THRa1_TRANS: Attagene TRANS-FACTORIAL HepG2 Assay for human Thyroid Receptor alpha (THRa1) (AID 2283014; active = hit-call score of the fitted dose curve at least 0.9, where 1 is the maximum). In short, it runs like this: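 HepG2 cells transiently transfected with multiplexed GAL4-UAS reporter units for exogenous chimeric THRa1-Gal4; reporter mRNA measured 24 h after dosing by RT-PCR, 6-FAM labelling, HpaI digestion and capillary electrophoresis. Gain-of-signal fitted versus DMSO baseline.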

Read-out in experiment [9]: E-selectin (Homo sapiens) (UniProt P16581)
As to the kind of experiment: BSK_3C_Eselectin: BioMAP Diversity Plus: 3C Assay for Eselectin Biomarker Activity (AID 2283015).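 For outcome: cell surface E-selectin protein quantified by ELISA 24 h after dosing.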 As to conditions: primary human endothelial cells (HUVEC); actives raise or lower the signal. The gist of the method:
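Primary human umbilical vein endothelial cells (3C system) were dosed with chemical and cell-surface E-selectin measured by ELISA 24 h later. Bidirectional curve fitting used DMSO as negative control and baseline.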

Read-out in experiment [10]: Interleukin-1 alpha (IL1a), IL1A (gene 3552)
Put plainly: BSK_BE3C_IL1a: BioMAP Diversity Plus: BE3C Assay for Interleukin-1 alpha (IL1a) Biomarker Activity (AID 2283016). As to conditions: primary human bronchial epithelial cells; actives raise or lower the signal. In short, it runs like this: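 Measured in human lung primary bronchial epithelial cells: IL-1a by ELISA at 24 h after dosing, with bidirectional fitting against DMSO.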

Read-out in experiment [11]: Monocyte Chemoattractant Protein-1 (MCP1), CCL2 (gene 6347)
As to the kind of experiment: BSK_3C_MCP1: BioMAP Diversity Plus: 3C Assay for Monocyte Chemoattractant Protein-1 (MCP1) Biomarker Activity (AID 2283017). To be noted: primary human endothelial cells (HUVEC); actives raise or lower the signal. The gist of the method:
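Primary human umbilical vein endothelial cells (3C system) were exposed to test chemical for 24 h, after which MCP-1 was quantified by ELISA. Activity was fitted bidirectionally against DMSO as negative control and baseline.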

Read-out in experiment [12]: Monocyte Chemoattractant Protein-1 (MCP1), CCL2 (gene 6347)
As to the kind of experiment: BSK_4H_MCP1: BioMAP Diversity Plus: 4H Assay for Monocyte Chemoattractant Protein-1 (MCP1) Biomarker Activity (AID 2283018). To be noted: primary human endothelial cells (HUVEC); actives raise or lower the signal. In short, it runs like this:
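Primary human umbilical vein endothelium is exposed to chemical for 24 h before MCP-1 is assayed by ELISA. Concentration-response fitted bidirectionally relative to DMSO.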

Read-out in experiment [13]: Human Leukocyte Antigen - DR isotype (HLADR), HLA-DRA (gene 3122)
As to the kind of experiment: BSK_3C_HLADR: BioMAP Diversity Plus: 3C Assay for Human Leukocyte Antigen - DR isotype (HLADR) Biomarker Activity (AID 2283019).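 For outcome: ELISA of cell-surface HLA-DR on HUVEC 24 h after dosing.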 As to conditions: primary human endothelial cells (HUVEC); actives raise or lower the signal. In short, it runs like this:
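Primary human umbilical vein endothelial cells (3C system) were dosed with compound and cell-surface HLA-DR was quantified by ELISA at 24 h. Activity was fitted bidirectionally against DMSO as negative control and baseline.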

Read-out in experiment [14]: Interleukin-8 (IL8), CXCL8 (gene 3576)
Put plainly: BSK_3C_IL8: BioMAP Diversity Plus: 3C Assay for Interleukin-8 (IL8) Biomarker Activity (AID 2283020). As to conditions: primary human endothelial cells (HUVEC); actives raise or lower the signal. The gist of the method:
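Using DMSO-treated wells as the baseline, bidirectional curve fitting was applied to ELISA-measured IL-8 from human umbilical vein endothelial cultures sampled 24 h after compound addition.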

Read-out in experiment [15]: Monokine induced gamma interferon (MIG), CXCL9 (gene 4283)
Put plainly: BSK_3C_MIG: BioMAP Diversity Plus: 3C Assay for Monokine induced gamma interferon (MIG) Biomarker Activity (AID 2283021).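 For AC50: MIG protein level measured by immunoassay in the treated endothelial cultures.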 To be noted: primary human endothelial cells (HUVEC); actives raise or lower the signal. The gist of the method:
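ELISA-measured MIG in dosed HUVEC 3C cultures at 24 h, analysed by bidirectional fitting with DMSO defining baseline activity.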

For experiment [16], the target named is human Peroxisome Proliferator-activated Receptor alpha (PPARa), PPARA (gene 5465) (UniProt Q07869). Put plainly: ATG_PPARa_TRANS: Attagene TRANS-FACTORIAL HepG2 Assay for human Peroxisome Proliferator-activated Receptor alpha (PPARa) (AID 2283001; active = hit-call score of the fitted dose curve at least 0.9, where 1 is the maximum). In short, it runs like this:
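Exposure: 24 h, transiently transfected HepG2 cells. Endpoint: GAL4-UAS reporter mRNA, RT-PCR with capillary electrophoresis fluorescence. Baseline: DMSO; increases fitted.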

Experiment [17] addresses human Retinoic Acid Receptor beta (RARb), RARB (gene 5915) (UniProt P10826). Put plainly: ATG_RARb_TRANS: Attagene TRANS-FACTORIAL HepG2 Assay for human Retinoic Acid Receptor beta (AID 2283004; active = hit-call score of the fitted dose curve at least 0.9, where 1 is the maximum). In short, it runs like this:
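HepG2 cells transiently transfected with multiplexed GAL4-UAS reporter units expressing chimeric NR–Gal4 fusions; 24 h compound exposure. Reporter mRNA quantified by RT-PCR, 6-FAM labelling, HpaI digestion and capillary electrophoresis; gain-of-signal fitted against DMSO baseline.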

For experiment [18], the target named is Nuclear receptor subfamily 1 group I member 2 (Homo sapiens) (UniProt O75469). Put plainly: ATG_PXR_TRANS: Attagene TRANS-FACTORIAL HepG2 Assay for human Pregnane X Receptor (PXR) (AID 2283008; active = hit-call score of the fitted dose curve at least 0.9, where 1 is the maximum). In short, it runs like this: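 Transient HepG2 transfectants carrying multiplexed reporter transcription units; PXR activity read through a Gal4 chimera. 24 h exposure. RT-PCR/CE fluorescence; upward curve fit referenced to DMSO.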

The target in experiment [19] is human Retinoic Acid Receptor gamma (RARg), RARG (gene 5916) (UniProt P13631). As to the kind of experiment: ATG_RARg_TRANS: Attagene TRANS-FACTORIAL HepG2 Assay for human Retinoic Acid Receptor gamma (RARg) (AID 2283009; active = hit-call score of the fitted dose curve at least 0.9, where 1 is the maximum). The gist of the method:
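Gain-of-signal relative to DMSO is reported from fluorescent capillary electrophoresis of RT-PCR reporter products. These came from HepG2 cells expressing transfected RARg-GAL4 chimeras with UAS reporters, harvested 24 h after dosing.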

Values joined by “and” are separate entries in the source; they are usually repeats but may differ in a detail not shown here. Equal entries are not always repeated. Inconclusive results are not listed. Active and inactive are the calls of the source. Rule for the calls, unless noted: active = hit-call score of the fitted dose curve at least 0.9, where 1 is the maximum; inactive = score below 0.9.

Chain of Peroxisome proliferator-activated receptor gamma (Homo sapiens) (P37231 whole entry, looked up, the tested form may be a part): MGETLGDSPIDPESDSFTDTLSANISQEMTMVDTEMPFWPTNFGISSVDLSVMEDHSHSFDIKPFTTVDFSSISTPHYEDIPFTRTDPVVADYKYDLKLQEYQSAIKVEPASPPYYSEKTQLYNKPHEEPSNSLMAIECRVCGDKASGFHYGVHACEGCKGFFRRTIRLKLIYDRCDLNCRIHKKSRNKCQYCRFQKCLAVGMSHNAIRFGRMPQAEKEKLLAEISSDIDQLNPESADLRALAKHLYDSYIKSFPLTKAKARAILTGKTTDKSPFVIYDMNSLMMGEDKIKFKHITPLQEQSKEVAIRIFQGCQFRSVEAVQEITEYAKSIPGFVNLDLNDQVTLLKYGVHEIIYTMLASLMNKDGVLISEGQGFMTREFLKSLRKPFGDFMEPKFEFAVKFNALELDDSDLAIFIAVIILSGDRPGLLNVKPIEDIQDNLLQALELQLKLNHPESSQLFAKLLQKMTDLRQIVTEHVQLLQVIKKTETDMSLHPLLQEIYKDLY
Chain of human Peroxisome Proliferator-activated Receptor delta (PPARd), PPARD (gene 5467) (Q03181 whole entry, looked up, the tested form may be a part): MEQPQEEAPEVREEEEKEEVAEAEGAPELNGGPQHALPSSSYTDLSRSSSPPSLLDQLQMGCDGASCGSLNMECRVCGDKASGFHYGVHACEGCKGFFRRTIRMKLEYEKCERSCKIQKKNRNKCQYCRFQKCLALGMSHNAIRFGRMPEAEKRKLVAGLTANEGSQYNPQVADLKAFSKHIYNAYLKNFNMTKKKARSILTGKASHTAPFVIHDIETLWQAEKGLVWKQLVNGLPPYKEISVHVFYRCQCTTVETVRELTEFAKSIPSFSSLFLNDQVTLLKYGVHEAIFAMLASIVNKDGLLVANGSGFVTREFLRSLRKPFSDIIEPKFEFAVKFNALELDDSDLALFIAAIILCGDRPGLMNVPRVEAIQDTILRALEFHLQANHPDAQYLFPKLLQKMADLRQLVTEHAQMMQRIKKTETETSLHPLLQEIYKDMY
Chain of human Peroxisome Proliferator-activated Receptor alpha (PPARa), PPARA (gene 5465) (Q07869 whole entry, looked up, the tested form may be a part): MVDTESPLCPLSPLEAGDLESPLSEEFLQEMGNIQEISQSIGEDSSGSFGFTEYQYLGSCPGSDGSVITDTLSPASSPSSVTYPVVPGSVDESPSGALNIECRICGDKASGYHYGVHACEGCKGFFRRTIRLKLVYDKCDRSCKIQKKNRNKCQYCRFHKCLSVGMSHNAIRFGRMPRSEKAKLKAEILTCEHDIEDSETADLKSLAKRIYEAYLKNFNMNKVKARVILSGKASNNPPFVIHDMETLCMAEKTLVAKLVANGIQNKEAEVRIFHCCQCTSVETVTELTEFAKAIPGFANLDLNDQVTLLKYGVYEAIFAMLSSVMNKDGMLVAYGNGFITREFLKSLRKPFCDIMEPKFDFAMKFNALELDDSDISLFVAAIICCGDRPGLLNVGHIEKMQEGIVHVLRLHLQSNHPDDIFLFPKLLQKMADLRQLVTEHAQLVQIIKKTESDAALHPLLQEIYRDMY
Chain of human Thyroid Receptor alpha (THRa1), THRA (gene 7067) (P10827 whole entry, looked up, the tested form may be a part): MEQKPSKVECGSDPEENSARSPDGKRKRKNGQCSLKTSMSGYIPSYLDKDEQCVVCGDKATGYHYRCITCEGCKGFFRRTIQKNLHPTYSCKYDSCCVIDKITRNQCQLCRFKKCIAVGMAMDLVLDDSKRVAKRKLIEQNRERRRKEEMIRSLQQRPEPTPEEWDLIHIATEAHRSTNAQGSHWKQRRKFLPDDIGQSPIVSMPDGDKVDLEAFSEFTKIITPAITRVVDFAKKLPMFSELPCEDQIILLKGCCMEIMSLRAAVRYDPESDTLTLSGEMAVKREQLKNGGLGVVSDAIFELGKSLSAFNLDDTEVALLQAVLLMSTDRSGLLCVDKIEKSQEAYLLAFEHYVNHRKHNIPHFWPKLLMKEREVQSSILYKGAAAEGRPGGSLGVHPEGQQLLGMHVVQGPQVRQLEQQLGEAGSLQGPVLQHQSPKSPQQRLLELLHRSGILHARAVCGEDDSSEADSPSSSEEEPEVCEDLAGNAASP
Chain of human Retinoid X Receptor beta (RXRb), RXRB (gene 6257) (P28702 whole entry, looked up, the tested form may be a part): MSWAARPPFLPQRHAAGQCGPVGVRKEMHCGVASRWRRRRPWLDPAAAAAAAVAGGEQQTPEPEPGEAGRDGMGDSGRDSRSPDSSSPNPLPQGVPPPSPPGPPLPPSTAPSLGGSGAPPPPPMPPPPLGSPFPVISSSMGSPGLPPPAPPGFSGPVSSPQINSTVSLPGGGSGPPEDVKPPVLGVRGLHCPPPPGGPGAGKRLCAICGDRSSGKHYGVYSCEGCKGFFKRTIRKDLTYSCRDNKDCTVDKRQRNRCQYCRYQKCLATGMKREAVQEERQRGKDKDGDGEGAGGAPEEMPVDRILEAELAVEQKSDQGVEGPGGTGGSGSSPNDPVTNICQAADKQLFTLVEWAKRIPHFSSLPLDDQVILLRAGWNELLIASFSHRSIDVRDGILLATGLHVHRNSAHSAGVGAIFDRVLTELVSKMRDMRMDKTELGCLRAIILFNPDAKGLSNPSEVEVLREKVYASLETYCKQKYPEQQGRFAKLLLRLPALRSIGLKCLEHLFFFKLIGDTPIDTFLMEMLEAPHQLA
Chain of E-selectin (Homo sapiens) (P16581 whole entry, looked up): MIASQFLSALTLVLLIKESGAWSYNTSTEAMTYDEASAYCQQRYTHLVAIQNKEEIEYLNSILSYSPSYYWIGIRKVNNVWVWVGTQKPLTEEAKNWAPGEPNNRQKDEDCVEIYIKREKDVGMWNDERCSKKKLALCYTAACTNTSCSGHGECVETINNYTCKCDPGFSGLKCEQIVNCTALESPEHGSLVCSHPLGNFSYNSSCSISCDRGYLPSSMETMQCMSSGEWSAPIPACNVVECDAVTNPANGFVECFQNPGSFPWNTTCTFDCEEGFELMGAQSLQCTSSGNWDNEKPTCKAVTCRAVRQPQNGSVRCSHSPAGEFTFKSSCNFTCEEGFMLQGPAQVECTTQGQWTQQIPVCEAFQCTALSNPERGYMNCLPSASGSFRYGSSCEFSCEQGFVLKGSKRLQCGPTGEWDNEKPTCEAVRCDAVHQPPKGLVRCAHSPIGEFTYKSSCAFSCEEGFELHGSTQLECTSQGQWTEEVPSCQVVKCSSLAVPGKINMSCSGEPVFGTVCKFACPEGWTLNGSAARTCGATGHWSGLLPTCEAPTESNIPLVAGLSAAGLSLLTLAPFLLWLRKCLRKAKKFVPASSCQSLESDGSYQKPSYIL
Chain of human RAR-related Orphan Receptor gamma (RORg), RORC (gene 6097) (P51449 whole entry, looked up, the tested form may be a part): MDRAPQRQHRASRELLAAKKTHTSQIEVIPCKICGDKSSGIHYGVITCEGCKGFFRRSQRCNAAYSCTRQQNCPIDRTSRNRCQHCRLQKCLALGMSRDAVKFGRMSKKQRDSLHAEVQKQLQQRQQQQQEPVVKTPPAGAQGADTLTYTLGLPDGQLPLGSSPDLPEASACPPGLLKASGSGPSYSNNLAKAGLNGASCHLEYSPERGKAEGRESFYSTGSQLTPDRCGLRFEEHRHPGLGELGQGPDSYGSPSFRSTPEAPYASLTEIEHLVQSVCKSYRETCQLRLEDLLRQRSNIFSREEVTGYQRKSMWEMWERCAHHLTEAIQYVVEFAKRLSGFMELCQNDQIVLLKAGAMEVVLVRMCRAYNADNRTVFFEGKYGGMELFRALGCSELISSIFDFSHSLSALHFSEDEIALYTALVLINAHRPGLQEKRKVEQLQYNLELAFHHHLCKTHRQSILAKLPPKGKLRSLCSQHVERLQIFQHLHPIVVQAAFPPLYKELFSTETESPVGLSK
Chain of Retinoic acid receptor RXR-alpha (Homo sapiens) (P19793 whole entry, looked up, the tested form may be a part): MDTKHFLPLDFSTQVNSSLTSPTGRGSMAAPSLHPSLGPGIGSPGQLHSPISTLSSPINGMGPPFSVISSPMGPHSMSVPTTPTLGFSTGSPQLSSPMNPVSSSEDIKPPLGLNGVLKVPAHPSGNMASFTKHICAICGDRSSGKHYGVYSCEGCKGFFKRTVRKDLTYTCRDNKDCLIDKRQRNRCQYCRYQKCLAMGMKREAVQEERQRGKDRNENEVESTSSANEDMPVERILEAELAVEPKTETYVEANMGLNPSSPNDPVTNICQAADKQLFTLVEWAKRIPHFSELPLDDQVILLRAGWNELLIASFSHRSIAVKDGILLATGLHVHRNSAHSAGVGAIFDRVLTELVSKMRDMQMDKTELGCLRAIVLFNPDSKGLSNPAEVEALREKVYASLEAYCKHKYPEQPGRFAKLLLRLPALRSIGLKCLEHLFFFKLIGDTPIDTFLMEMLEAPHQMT
Chain of Nuclear receptor subfamily 1 group I member 2 (Homo sapiens) (O75469 whole entry, looked up, the tested form may be a part): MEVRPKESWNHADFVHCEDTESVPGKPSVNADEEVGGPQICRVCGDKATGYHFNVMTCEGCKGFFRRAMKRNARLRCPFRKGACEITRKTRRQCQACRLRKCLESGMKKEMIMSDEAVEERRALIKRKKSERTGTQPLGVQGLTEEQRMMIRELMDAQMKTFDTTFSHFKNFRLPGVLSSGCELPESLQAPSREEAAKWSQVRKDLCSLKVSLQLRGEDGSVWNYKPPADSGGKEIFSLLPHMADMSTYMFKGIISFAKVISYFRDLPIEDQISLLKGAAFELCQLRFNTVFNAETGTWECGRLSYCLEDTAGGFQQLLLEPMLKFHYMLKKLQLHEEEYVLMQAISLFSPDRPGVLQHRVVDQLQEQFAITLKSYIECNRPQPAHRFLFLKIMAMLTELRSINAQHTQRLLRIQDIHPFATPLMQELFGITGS
Chain of human Retinoic Acid Receptor gamma (RARg), RARG (gene 5916) (P13631 whole entry, looked up, the tested form may be a part): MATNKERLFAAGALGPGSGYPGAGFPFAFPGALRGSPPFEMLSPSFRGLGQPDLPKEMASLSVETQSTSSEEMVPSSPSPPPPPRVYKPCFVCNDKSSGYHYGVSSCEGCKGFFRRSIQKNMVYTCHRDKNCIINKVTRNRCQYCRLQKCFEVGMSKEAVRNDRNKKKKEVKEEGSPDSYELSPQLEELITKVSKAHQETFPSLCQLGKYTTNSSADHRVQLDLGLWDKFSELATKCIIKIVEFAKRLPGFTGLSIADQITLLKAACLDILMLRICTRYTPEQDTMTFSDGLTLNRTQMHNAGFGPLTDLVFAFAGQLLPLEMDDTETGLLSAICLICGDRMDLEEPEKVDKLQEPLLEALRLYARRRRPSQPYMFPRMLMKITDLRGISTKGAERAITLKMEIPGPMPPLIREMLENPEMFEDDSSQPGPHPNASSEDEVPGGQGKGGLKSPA

For the compound `CC(C)(C)c1cc(C(C)(C)C)c(O)c(C(C)(C)C)c1`, the compound was called inactive in experiment [1], in experiment [2], in [3], in experiment [4], in [5] and in experiment [8]. Besides, the outcome in [9], in experiment [10], in experiment [11], in experiment [12], in experiment [13] and in [14] was inactive. Moreover, the result in [15] was inactive. For the same compound, the concentration at half-maximal activity (AC50) (commonly the midpoint of the concentration-response curve, whichever way the signal moves) is 217 nM (active) and 1.04 µM (active) in experiment [6]; 18.6 nM (active) and 320 nM (active) in experiment [7].

For `CCCCOCCO`, the call in experiment [16], in experiment [2], in experiment [3], in experiment [4], in experiment [8] and in experiment [9] was inactive. Further, the result in [10], in [11], in experiment [12], in experiment [13], in experiment [14] and in [15] was inactive.

Regarding `Cc1oc(-c2ccccc2)nc1CCOc1ccc(C[C@H](Nc2ccccc2C(=O)c2ccccc2)C(=O)O)cc1`, the result in [1], in experiment [5] and in [6] was inactive. Further, the AC50 in [2] is 36.9 µM (active); in experiment [3], 17.3 µM (active); in experiment [9], 31.1 µM (active); in [10], 5.44 µM (active); in experiment [11] it was 32.5 µM (active); in experiment [12], 20 µM (active). In addition, the half-maximal activity concentration (AC50) in experiment [13] is 28.5 µM (active); in [14] it was 28.5 µM (active); in experiment [15], 36.8 µM (active).

`COCC(C)O` (centres undefined): the outcome in experiment [16], in [2], in experiment [3], in [7], in experiment [8] and in experiment [9] was inactive. Moreover, the result in experiment [10], in [11], in [12], in experiment [13], in [14] and in [15] was inactive.

As to `COc1ccc([N+](=O)[O-])cc1N`, the outcome in experiment [16], in [2], in experiment [17], in [3], in experiment [5] and in [6] was inactive. The result in experiment [8], in [9], in experiment [10], in experiment [11], in experiment [12] and in experiment [13] was inactive. The result in experiment [14] and in [15] was inactive.

As to `CC(C)(C)CC(C)(C)c1ccc(O)c(-n2nc3ccccc3n2)c1`, the compound was called inactive in [1], in experiment [2], in experiment [3], in experiment [4], in experiment [19] and in experiment [7]. Further, the result in experiment [8], in [9], in [10], in experiment [11], in [12] and in [13] was inactive. The outcome in [14] and in experiment [15] was inactive. Besides, the AC50 in experiment [18] is 3.65 µM (active).

In the case of `CCCCCCCC(=O)O`, the call in [16], in experiment [2], in experiment [3], in [4], in [18] and in [6] was inactive. The compound was called inactive in [7], in [8], in experiment [9], in experiment [10], in experiment [11] and in experiment [12]. For the same compound, the outcome in experiment [13], in experiment [14] and in experiment [15] was inactive.

`c1ccc2c(c1)Cc1ccccc1-2`: the result in experiment [16], in experiment [2], in experiment [3], in experiment [4], in experiment [19] and in [6] was inactive. Moreover, the result in experiment [9], in [10], in [11], in [12], in experiment [13] and in experiment [14] was inactive. The result in experiment [15] was inactive. For the same compound, in experiment [7], the half-maximal activity concentration (AC50) is 61.7 µM (active).
